The campaign covered roughly 5,500 compounds. About 2,000 (36%) were called active. Inconclusive results (about 18%) are left out. The list shows a part of the results. Values without a mark were called inactive. Cut-off read from the data, not from the text of the source: active = normalized growth mostly below about 0.91 (no sharp cut-off); inconclusive = no clear call, values can overlap the other calls; inactive = mostly above about 0.92.
Experiment: chemical genetic growth profiling, strain panel (AID 1159580);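 note: tested at 20 µM; growth read once vehicle control cultures reached saturation at 30 °C; 1 = growth at the plate median or of vehicle wells; lower values mean less growth of the strain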
Details: growth OD

CCOC(=O)c1c(C)cc(OC)cc1O
normalized growth (S. cerevisiae deletion strains, locus YJR075W, strain HOC1, stronger effect = lower value): 0.936 | normalized growth (S. cerevisiae deletion strains, locus YKL009W, strain mrt4, stronger effect = lower value): 0.939 | normalized growth (S. cerevisiae deletion strains, locus YKL068W, stronger effect = lower value): 0.956 | normalized growth (S. cerevisiae deletion strains, locus YKL085W, strain MDH1 (second series), stronger effect = lower value): 0.946 | normalized growth (S. cerevisiae deletion strains, locus YKL085W, strain MDH1, stronger effect = lower value): 0.946 | normalized growth (S. cerevisiae deletion strains, locus YKL160W, strain elf1, stronger effect = lower value): 0.976 | normalized growth (S. cerevisiae deletion strains, locus YKL190W, strain CNB1, stronger effect = lower value): 0.996 | normalized growth (S. cerevisiae deletion strains, locus YKR001C, strain vps1, stronger effect = lower value): 0.842 (active) | normalized growth (S. cerevisiae deletion strains, locus YKR026C, strain gcn3, stronger effect = lower value): 0.951 | normalized growth (S. cerevisiae deletion strains, locus YKR091W, strain srl3, stronger effect = lower value): 0.971 | normalized growth (S. cerevisiae deletion strains, locus YLL001W, strain dnm1, stronger effect = lower value): 0.962 | normalized growth (S. cerevisiae deletion strains, locus YLL026W, stronger effect = lower value): 0.965 | normalized growth (S. cerevisiae deletion strains, locus YLL041C, strain sdh2, stronger effect = lower value): 0.96 | normalized growth (S. cerevisiae deletion strains, locus YLR027C, strain aat2, stronger effect = lower value): 0.963 | normalized growth (S. cerevisiae deletion strains, locus YLR039C, strain RIC1, stronger effect = lower value): 0.872 | normalized growth (S. cerevisiae deletion strains, locus YLR058C, strain SHM2, stronger effect = lower value): 0.993 | normalized growth (S. cerevisiae deletion strains, locus YLR102C, strain apc9, stronger effect = lower value): 0.946 | normalized growth (S. cerevisiae deletion strains, locus YLR113W, strain HOG1, stronger effect = lower value): 0.835 (active) | normalized growth (S. cerevisiae deletion strains, locus YLR221C, strain rsa3, stronger effect = lower value): 0.949 | normalized growth (S. cerevisiae deletion strains, locus YLR258W, strain gsy2, stronger effect = lower value): 0.964 | normalized growth (S. cerevisiae deletion strains, locus YLR262C, strain YPT6 (second series), stronger effect = lower value): 0.731 (active) | normalized growth (S. cerevisiae deletion strains, locus YLR262C, strain YPT6, stronger effect = lower value): 0.928 | normalized growth (S. cerevisiae deletion strains, locus YLR268W, strain sec22, stronger effect = lower value): 0.958 | normalized growth (S. cerevisiae deletion strains, locus YLR320W, strain mms22, stronger effect = lower value): 0.859 (active) | normalized growth (S. cerevisiae deletion strains, locus YLR330W, strain CHS5, stronger effect = lower value): 1.01 | normalized growth (S. cerevisiae deletion strains, locus YLR342W, strain FKS1 (second series), stronger effect = lower value): 0.971 | normalized growth (S. cerevisiae deletion strains, locus YLR342W, strain FKS1, stronger effect = lower value): 0.984 | normalized growth (S. cerevisiae deletion strains, locus YLR357W, strain rsc2, stronger effect = lower value): 0.969 | normalized growth (S. cerevisiae deletion strains, locus YLR370C, strain arc18, stronger effect = lower value): 0.981 | normalized growth (S. cerevisiae deletion strains, locus YLR371W, strain rom2, stronger effect = lower value): 0.962 | normalized growth (S. cerevisiae deletion strains, locus YLR384C, strain iki3, stronger effect = lower value): 0.972 | normalized growth (S. cerevisiae deletion strains, locus YLR418C, strain cdc73, stronger effect = lower value): 0.891 | normalized growth (S. cerevisiae deletion strains, locus YML016C, strain PPZ1, stronger effect = lower value): 0.988 | normalized growth (S. cerevisiae deletion strains, locus YML032C, strain rad52, stronger effect = lower value): 0.91 | normalized growth (S. cerevisiae deletion strains, locus YML120C, strain ndi1, stronger effect = lower value): 0.972 | normalized growth (S. cerevisiae deletion strains, locus YML124C, strain tub3, stronger effect = lower value): 0.947 | normalized growth (S. cerevisiae deletion strains, locus YMR058W, strain fet3, stronger effect = lower value): 0.968 | normalized growth (S. cerevisiae deletion strains, locus YMR078C, strain ctf18, stronger effect = lower value): 0.926 | normalized growth (S. cerevisiae deletion strains, locus YMR125W, strain sto1, stronger effect = lower value): 1 | normalized growth (S. cerevisiae deletion strains, locus YMR129W, stronger effect = lower value): 0.977 | normalized growth (S. cerevisiae deletion strains, locus YMR205C, strain PFK2, stronger effect = lower value): 0.887 | normalized growth (S. cerevisiae deletion strains, locus YMR223W, strain ubp8, stronger effect = lower value): 0.924 | normalized growth (S. cerevisiae deletion strains, locus YMR231W, strain pep5, stronger effect = lower value): 0.985 | normalized growth (S. cerevisiae deletion strains, locus YMR263W, strain SAP30, stronger effect = lower value): 0.985 | normalized growth (S. cerevisiae deletion strains, locus YMR307W, strain GAS1, stronger effect = lower value): 0.996 | normalized growth (S. cerevisiae deletion strains, locus YNL067W, strain RPL9B, stronger effect = lower value): 0.99 | normalized growth (S. cerevisiae deletion strains, locus YNL071W, strain lat1, stronger effect = lower value): 0.795 (active) | normalized growth (S. cerevisiae deletion strains, locus YNL128W, strain TEP1, stronger effect = lower value): 1.01 | normalized growth (S. cerevisiae deletion strains, locus YNL153C, strain GIM3, stronger effect = lower value): 0.989 | normalized growth (S. cerevisiae deletion strains, locus YNL183C, strain NPR1, stronger effect = lower value): 0.872 | normalized growth (S. cerevisiae deletion strains, locus YNL209W, strain ssb2, stronger effect = lower value): 0.992 | normalized growth (S. cerevisiae deletion strains, locus YNL233W, strain BNI4, stronger effect = lower value): 0.98 | normalized growth (S. cerevisiae deletion strains, locus YNL248C, strain rpa49, stronger effect = lower value): 0.936 | normalized growth (S. cerevisiae deletion strains, locus YNL250W, strain rad50, stronger effect = lower value): 0.963 | normalized growth (S. cerevisiae deletion strains, locus YNL271C, strain bni1, stronger effect = lower value): 0.949 | normalized growth (S. cerevisiae deletion strains, locus YNL298W, strain CLA4, stronger effect = lower value): 0.965 | normalized growth (S. cerevisiae deletion strains, locus YNL307C, strain MCK1, stronger effect = lower value): 0.734 (active) | normalized growth (S. cerevisiae deletion strains, locus YNL322C, strain KRE1 (second series), stronger effect = lower value): 0.952 | normalized growth (S. cerevisiae deletion strains, locus YNL322C, strain KRE1, stronger effect = lower value): 0.989 | normalized growth (S. cerevisiae deletion strains, locus YNR049C, strain mso1, stronger effect = lower value): 0.967 | normalized growth (S. cerevisiae deletion strains, locus YNR052C, strain pop2, stronger effect = lower value): 0.976 | normalized growth (S. cerevisiae deletion strains, locus YOL006C, strain TOP1, stronger effect = lower value): 0.77 | normalized growth (S. cerevisiae deletion strains, locus YOL012C, strain htz1): 0.775 | normalized growth (S. cerevisiae deletion strains, locus YOL147C, strain pex11, stronger effect = lower value): 0.947 | normalized growth (S. cerevisiae deletion strains, locus YOR001W, strain rrp6, stronger effect = lower value): 0.974 | normalized growth (S. cerevisiae deletion strains, locus YOR061W, strain CKA2, stronger effect = lower value): 1 | normalized growth (S. cerevisiae deletion strains, locus YOR069W, strain VPS5, stronger effect = lower value): 0.989 | normalized growth (S. cerevisiae deletion strains, locus YOR070C, strain gyp1, stronger effect = lower value): 0.963 | normalized growth (S. cerevisiae deletion strains, locus YOR080W, strain dia2, stronger effect = lower value): 0.997 | normalized growth (S. cerevisiae deletion strains, locus YOR083W, strain WHI5, stronger effect = lower value): 0.955 | normalized growth (S. cerevisiae deletion strains, locus YOR106W, strain vam3, stronger effect = lower value): 0.936 | normalized growth (S. cerevisiae deletion strains, locus YOR136W, strain idh2, stronger effect = lower value): 0.955 | normalized growth (S. cerevisiae deletion strains, locus YOR144C, strain elg1, stronger effect = lower value): 0.957 | normalized growth (S. cerevisiae deletion strains, locus YOR184W, strain ser1, stronger effect = lower value): 0.808 (active) | normalized growth (S. cerevisiae deletion strains, locus YOR231W, strain MKK1, stronger effect = lower value): 0.924 | normalized growth (S. cerevisiae deletion strains, locus YOR265W, strain rbl2, stronger effect = lower value): 0.962 | normalized growth (S. cerevisiae deletion strains, locus YOR270C, strain vph1, stronger effect = lower value): 0.727 (active) | normalized growth (S. cerevisiae deletion strains, locus YOR290C, strain snf2, stronger effect = lower value): 0.929 | normalized growth (S. cerevisiae deletion strains, locus YOR316C, strain cot1, stronger effect = lower value): 0.964 | normalized growth (S. cerevisiae deletion strains, locus YPL051W, strain arl3, stronger effect = lower value): 0.96 | normalized growth (S. cerevisiae deletion strains, locus YPL055C, strain LGE1, stronger effect = lower value): 0.972 | normalized growth (S. cerevisiae deletion strains, locus YPL078C, strain atp4, stronger effect = lower value): 0.932 | normalized growth (S. cerevisiae deletion strains, locus YPL106C, strain sse1, stronger effect = lower value): 1.02 | normalized growth (S. cerevisiae deletion strains, locus YPL240C, strain hsp82, stronger effect = lower value): 0.987 | normalized growth (S. cerevisiae deletion strains, locus YPL241C, strain CIN2, stronger effect = lower value): 0.991 | normalized growth (S. cerevisiae deletion strains, locus YPL256C, strain CLN2, stronger effect = lower value): 0.866 | normalized growth (S. cerevisiae deletion strains, locus YPR119W, strain clb2, stronger effect = lower value): 0.933 | normalized growth (S. cerevisiae deletion strains, locus YPR141C, strain kar3, stronger effect = lower value): 0.946 | normalized growth (S. cerevisiae deletion strains, locus YPR163C, strain tif3, stronger effect = lower value): 0.957 | normalized growth (S. cerevisiae deletion strains, locus YPR167C, strain met16, stronger effect = lower value): 0.96 | normalized growth (S. cerevisiae deletion strains, strain wtn01, stronger effect = lower value): 0.928 | normalized growth (S. cerevisiae strains, strain wild type, stronger effect = lower value): 0.978

— PubChem BioAssay AID1159580 (chemical genetic matrix, 2015)
